Tests used:
Assay in all cases: DAPPL (digital affinity profiling via proximity ligation, sequencing); 10 mM Tris-HCl pH 7.5, 50 mM NaCl, 1 mM DTT, 4% glycerol, room temperature, 30 min; GST-TFs on glutathione beads, 16-mer random dsDNA library, 0.1% formaldehyde crosslink after washing; high values mean tight binding
FLI1 = target: T1, FLI1 (Homo sapiens, UniProt Q01543 1-452); conditions: protein: recombinant; tags: N-terminal GST; dsDNA, one strand shown
T1 sequence: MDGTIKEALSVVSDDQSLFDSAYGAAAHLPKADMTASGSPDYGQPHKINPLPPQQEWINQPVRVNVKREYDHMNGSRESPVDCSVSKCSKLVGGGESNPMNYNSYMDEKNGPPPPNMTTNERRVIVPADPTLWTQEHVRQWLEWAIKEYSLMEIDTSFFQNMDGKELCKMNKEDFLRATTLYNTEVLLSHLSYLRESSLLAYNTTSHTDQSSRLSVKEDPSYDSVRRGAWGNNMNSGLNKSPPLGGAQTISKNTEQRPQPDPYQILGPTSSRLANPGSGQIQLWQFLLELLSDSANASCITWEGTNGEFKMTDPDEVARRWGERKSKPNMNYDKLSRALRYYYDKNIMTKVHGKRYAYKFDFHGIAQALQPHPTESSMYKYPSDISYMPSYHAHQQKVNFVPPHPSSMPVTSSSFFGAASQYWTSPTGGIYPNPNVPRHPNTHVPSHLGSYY
Summary of the method: (§1)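 A tag-only sample was pooled with DNA-barcoded human transcription factors that had been expressed in yeast as GST fusions and captured on glutathione beads. The pools were incubated for 30 min at room temperature with 200 nmole of a random double-stranded 16-mer DNA library in Tris/NaCl/DTT/glycerol buffer, then washed, crosslinked with 0.1% formaldehyde, proximity-ligated (BsaI/T4 ligase, 1 h, 37 °C), PCR-amplified and sequenced on an Illumina NextSeq500. Binding signal is each hexamer's read frequency for a factor divided by its frequency for the tag-only sample.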

ELK1 = target: T2, ELK1 (Homo sapiens, UniProt P19419 1-428); conditions: protein: recombinant; tags: N-terminal GST; dsDNA, one strand shown
T2 sequence: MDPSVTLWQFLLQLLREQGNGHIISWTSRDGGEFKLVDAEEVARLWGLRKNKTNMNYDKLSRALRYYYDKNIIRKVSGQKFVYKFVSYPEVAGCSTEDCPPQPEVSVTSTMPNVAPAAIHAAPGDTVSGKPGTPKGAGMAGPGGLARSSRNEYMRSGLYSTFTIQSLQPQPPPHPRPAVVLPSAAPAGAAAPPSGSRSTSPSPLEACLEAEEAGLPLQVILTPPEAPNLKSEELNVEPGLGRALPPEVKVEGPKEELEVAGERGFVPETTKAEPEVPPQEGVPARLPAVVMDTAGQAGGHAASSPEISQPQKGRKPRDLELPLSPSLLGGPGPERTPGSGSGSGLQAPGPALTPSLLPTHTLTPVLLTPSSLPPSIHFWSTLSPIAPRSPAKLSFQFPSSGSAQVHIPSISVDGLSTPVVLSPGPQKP
Summary of the method: as §1

GABPA = target: T3, GABPA (Homo sapiens, UniProt Q06546 1-454); conditions: protein: recombinant; tags: N-terminal GST; dsDNA, one strand shown
T3 sequence: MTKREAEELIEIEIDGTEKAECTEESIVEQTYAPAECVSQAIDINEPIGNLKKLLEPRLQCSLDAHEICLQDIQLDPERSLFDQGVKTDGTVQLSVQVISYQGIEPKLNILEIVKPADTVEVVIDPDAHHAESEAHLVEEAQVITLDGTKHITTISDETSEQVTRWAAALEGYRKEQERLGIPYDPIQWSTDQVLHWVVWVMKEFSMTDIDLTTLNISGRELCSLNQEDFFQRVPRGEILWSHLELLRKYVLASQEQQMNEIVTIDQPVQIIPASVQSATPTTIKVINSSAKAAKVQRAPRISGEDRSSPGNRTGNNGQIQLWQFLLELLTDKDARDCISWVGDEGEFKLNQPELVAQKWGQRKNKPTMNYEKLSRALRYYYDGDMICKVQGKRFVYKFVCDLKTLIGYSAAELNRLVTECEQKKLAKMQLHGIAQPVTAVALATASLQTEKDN
Summary of the method: as §1

ELF1 = ELF1 (Homo sapiens, UniProt P32519 1-619); conditions: protein: recombinant; tags: N-terminal GST; dsDNA, one strand shown
Summary of the method: as §1

SPI1 = SPI1 (Homo sapiens, UniProt P17947 1-270); conditions: protein: recombinant; tags: N-terminal GST; dsDNA, one strand shown
Summary of the method: as §1

SPIB = SPIB (Homo sapiens, UniProt Q01892 1-262); conditions: protein: recombinant; tags: N-terminal GST; dsDNA, one strand shown
Summary of the method: as §1

FEV = target: T4, FEV (Homo sapiens, UniProt Q99581 1-238); conditions: protein: recombinant; tags: N-terminal GST; dsDNA, one strand shown
T4 sequence: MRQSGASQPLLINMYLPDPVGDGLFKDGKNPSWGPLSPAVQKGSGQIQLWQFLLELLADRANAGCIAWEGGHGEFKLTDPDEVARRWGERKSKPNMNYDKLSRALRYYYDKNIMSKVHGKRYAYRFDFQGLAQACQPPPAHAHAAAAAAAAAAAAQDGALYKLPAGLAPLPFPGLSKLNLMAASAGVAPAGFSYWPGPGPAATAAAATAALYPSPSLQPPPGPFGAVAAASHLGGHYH
Summary of the method: as §1

ETV5 = ETV5 (Homo sapiens, UniProt P41161 1-510); conditions: protein: recombinant; tags: N-terminal GST; dsDNA, one strand shown
Summary of the method: as §1

HSF1 = HSF1 (Homo sapiens, UniProt Q00613 1-529); conditions: protein: recombinant; tags: N-terminal GST; chain copies: 3; dsDNA, one strand shown
Summary of the method: as §1

ELF4 = ELF4 (Homo sapiens, UniProt Q99607 1-663); conditions: protein: recombinant; tags: N-terminal GST; dsDNA, one strand shown
Summary of the method: as §1

ELK4 = target: T5, ELK4 (Homo sapiens, UniProt P28324-2 1-405); conditions: protein: recombinant; tags: N-terminal GST; dsDNA, one strand shown
T5 sequence: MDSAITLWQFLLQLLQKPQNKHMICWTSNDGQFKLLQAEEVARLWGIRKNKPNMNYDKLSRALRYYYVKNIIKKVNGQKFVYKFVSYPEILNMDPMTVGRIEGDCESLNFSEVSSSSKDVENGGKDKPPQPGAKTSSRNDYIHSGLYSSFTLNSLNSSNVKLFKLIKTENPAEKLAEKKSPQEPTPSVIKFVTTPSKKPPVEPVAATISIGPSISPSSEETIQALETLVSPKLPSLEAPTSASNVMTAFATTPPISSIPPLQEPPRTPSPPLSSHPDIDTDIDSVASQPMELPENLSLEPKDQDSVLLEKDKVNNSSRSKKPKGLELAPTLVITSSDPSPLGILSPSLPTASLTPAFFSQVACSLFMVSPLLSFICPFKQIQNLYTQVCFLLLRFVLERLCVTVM
Summary of the method: as §1

ETV2 = target: T6, ETV2 (Homo sapiens, UniProt O00321 1-342); conditions: protein: recombinant; tags: N-terminal GST; dsDNA, one strand shown
T6 sequence: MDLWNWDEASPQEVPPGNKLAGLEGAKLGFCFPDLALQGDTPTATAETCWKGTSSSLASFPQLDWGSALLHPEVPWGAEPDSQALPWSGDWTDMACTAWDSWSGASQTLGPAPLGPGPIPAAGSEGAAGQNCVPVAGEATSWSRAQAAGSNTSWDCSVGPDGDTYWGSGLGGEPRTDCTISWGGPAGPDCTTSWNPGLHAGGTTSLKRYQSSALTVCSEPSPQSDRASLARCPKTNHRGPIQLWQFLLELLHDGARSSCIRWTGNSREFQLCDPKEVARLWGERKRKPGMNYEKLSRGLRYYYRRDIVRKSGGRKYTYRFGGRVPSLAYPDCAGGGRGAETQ
Summary of the method: as §1

ELF3 = target: T7, ELF3 (Homo sapiens, UniProt P78545 1-371); conditions: protein: recombinant; tags: N-terminal GST; dsDNA, one strand shown
T7 sequence: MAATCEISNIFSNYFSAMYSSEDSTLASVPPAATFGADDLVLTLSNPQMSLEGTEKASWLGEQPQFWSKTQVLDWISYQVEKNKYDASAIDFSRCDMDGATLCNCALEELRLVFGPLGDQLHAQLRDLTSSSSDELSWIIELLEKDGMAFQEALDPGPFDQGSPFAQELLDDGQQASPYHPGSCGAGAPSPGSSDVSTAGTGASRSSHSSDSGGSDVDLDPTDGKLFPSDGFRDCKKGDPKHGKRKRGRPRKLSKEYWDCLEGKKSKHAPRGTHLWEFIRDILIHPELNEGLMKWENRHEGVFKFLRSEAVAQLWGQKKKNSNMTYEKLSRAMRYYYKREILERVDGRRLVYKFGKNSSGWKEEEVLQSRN
Summary of the method: as §1

CRX = CRX (Homo sapiens, UniProt O43186 1-299); conditions: protein: recombinant; tags: N-terminal GST; dsDNA, one strand shown
Summary of the method: as §1

ETV1 = ETV1 (Homo sapiens, UniProt P50549 1-477); conditions: protein: recombinant; tags: N-terminal GST; dsDNA, one strand shown
Summary of the method: as §1

ERG = target: T8, ERG (Homo sapiens, UniProt P11308 1-479); conditions: protein: recombinant; tags: N-terminal GST; dsDNA, one strand shown
T8 sequence: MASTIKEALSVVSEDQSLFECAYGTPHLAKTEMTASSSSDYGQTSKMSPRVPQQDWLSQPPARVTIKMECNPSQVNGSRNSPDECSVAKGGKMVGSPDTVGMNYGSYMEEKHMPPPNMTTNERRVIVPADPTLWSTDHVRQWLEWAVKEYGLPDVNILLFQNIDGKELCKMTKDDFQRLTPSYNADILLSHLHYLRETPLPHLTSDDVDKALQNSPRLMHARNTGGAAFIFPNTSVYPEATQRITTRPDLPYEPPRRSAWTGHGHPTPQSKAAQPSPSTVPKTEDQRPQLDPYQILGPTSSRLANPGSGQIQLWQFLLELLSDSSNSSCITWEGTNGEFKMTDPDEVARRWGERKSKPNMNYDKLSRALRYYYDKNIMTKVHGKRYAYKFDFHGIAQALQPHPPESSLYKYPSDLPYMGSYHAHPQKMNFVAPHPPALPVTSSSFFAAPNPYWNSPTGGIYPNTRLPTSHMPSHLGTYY
Summary of the method: as §1

EHF = target: T9, EHF (Homo sapiens, UniProt Q9NZC4 1-300); conditions: protein: recombinant; tags: N-terminal GST; dsDNA, one strand shown
T9 sequence: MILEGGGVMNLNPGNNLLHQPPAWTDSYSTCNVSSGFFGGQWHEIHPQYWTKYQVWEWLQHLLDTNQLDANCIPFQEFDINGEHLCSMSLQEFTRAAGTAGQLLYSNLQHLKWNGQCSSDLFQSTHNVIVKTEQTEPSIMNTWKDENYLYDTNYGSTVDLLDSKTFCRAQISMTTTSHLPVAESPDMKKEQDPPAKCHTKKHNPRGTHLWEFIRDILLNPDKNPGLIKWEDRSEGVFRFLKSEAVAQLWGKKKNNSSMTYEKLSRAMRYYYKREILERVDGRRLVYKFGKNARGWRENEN
Summary of the method: as §1

ELK3 = target: T10, ELK3 (Homo sapiens, UniProt P41970 1-407); conditions: protein: recombinant; tags: N-terminal GST; dsDNA, one strand shown
T10 sequence: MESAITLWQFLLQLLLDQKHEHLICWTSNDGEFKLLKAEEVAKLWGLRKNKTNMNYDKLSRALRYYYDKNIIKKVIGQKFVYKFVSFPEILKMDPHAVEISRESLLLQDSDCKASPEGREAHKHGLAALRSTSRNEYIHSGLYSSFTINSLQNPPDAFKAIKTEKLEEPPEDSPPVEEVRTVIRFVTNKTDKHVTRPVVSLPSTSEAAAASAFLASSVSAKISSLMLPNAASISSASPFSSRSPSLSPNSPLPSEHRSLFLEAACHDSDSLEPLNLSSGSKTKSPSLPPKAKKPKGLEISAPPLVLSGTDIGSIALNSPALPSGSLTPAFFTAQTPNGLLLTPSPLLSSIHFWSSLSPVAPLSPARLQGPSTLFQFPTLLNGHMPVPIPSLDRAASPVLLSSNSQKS
Summary of the method: as §1

Sequence of ELF1 (P32519 whole entry): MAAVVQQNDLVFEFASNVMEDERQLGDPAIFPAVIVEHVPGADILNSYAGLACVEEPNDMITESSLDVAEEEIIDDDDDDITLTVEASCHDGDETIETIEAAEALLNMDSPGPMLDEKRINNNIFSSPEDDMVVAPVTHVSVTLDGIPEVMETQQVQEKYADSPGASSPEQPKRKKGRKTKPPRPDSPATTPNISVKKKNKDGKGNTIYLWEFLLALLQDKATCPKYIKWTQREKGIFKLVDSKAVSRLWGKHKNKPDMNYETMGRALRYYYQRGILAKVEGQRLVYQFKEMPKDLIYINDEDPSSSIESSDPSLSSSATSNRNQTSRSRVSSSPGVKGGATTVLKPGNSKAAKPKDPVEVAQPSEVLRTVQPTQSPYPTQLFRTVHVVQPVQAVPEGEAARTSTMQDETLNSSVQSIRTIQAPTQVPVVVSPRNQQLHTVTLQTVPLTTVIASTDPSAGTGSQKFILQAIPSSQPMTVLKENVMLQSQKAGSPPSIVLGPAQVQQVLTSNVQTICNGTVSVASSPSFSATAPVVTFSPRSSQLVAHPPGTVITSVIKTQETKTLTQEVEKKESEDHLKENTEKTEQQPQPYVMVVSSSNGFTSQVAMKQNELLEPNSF
Sequence of ELF4 (Q99607 whole entry): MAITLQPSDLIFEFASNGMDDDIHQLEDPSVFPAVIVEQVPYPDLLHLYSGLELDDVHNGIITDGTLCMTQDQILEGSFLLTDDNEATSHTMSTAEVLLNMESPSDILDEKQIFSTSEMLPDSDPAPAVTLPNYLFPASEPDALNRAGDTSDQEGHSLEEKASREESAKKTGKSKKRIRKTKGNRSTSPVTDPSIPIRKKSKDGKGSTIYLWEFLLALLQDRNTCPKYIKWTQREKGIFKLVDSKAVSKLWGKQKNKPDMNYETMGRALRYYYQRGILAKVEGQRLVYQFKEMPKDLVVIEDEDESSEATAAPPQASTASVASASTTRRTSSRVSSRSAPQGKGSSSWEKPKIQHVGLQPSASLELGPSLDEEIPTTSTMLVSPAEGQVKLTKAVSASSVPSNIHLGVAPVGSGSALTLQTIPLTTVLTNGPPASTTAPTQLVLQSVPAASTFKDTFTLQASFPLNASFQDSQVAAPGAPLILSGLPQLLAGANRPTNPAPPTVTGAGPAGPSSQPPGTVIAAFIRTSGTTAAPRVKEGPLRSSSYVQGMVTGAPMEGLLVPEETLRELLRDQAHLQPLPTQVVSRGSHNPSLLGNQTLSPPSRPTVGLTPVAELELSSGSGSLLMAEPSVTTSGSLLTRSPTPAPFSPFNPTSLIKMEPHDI
Sequence of ETV5 (P41161 whole entry): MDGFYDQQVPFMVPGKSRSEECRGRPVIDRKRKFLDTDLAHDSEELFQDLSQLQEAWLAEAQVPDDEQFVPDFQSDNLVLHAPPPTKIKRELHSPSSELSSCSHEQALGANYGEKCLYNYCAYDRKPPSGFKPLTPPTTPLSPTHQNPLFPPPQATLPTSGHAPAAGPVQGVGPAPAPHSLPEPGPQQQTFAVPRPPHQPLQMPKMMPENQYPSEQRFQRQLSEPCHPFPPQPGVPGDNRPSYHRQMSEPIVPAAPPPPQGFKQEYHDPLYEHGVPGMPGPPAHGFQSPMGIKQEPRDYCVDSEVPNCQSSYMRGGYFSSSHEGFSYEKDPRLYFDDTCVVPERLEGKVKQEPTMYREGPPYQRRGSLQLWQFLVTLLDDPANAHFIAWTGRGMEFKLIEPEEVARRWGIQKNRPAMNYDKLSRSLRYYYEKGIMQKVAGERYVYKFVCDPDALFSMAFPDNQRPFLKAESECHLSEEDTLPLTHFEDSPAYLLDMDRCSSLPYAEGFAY
Sequence of SPIB (Q01892 whole entry): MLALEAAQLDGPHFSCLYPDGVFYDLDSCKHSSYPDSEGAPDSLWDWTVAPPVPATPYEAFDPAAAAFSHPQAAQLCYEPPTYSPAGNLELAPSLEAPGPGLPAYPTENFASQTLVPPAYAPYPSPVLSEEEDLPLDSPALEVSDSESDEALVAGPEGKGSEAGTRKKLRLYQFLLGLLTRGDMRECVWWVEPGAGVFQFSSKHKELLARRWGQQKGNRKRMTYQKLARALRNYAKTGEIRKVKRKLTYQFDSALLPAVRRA
Sequence of ETV1 (P50549 whole entry): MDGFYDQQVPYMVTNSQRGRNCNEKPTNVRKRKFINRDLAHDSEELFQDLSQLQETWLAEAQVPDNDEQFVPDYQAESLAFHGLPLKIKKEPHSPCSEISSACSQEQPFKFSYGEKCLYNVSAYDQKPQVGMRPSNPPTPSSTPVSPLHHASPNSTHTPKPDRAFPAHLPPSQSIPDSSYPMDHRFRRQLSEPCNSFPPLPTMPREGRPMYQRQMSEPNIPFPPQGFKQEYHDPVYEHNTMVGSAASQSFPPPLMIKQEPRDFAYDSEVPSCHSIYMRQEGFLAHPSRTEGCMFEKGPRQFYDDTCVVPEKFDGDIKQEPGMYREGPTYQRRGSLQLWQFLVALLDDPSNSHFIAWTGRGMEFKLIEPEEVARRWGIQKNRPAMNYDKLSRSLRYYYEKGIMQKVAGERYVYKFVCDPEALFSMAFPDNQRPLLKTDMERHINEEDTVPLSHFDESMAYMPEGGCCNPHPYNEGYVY
Sequence of HSF1 (Q00613 whole entry): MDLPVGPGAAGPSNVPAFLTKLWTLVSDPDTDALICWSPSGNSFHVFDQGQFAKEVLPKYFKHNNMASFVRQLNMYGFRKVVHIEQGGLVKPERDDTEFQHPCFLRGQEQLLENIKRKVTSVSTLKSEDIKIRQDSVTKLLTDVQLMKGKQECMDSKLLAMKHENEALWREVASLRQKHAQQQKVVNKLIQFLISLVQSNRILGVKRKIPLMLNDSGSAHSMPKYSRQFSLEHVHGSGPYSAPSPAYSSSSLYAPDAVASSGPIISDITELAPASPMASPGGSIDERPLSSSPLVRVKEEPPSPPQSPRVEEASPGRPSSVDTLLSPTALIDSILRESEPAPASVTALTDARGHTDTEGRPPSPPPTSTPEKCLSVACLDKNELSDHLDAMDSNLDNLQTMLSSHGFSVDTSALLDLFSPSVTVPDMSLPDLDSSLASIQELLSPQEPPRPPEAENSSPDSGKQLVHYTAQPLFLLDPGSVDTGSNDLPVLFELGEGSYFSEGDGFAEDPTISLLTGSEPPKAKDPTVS
Sequence of CRX (O43186 whole entry): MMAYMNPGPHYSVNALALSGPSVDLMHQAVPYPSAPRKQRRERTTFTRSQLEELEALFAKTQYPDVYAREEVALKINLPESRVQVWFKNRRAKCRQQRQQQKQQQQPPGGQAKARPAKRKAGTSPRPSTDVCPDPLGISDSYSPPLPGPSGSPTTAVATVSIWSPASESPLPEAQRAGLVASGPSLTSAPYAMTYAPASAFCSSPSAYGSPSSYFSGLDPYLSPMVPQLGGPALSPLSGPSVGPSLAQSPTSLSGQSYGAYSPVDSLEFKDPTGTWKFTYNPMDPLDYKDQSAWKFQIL

| Sequence | binding signal (FLI1) | binding signal (ELK1) | binding signal (GABPA) | binding signal (ELF1) | binding signal (SPI1) | binding signal (SPIB) | binding signal (FEV) | binding signal (ETV5) | binding signal (HSF1) | binding signal (ELF4) | binding signal (ELK4) | binding signal (ETV2) | binding signal (ELF3) | binding signal (CRX) | binding signal (ETV1) | binding signal (ERG) | binding signal (EHF) | binding signal (ELK3) |
| --- | --- | --- | --- | --- | --- | --- | --- | --- | --- | --- | --- | --- | --- | --- | --- | --- | --- | --- |
| AAGCCC | 1.04 fold enrichment (6-mer frequency, TF over GST control) | 1.07 fold enrichment (6-mer frequency, TF over GST control) | 1.11 fold enrichment (6-mer frequency, TF over GST control) | 1.08 fold enrichment (6-mer frequency, TF over GST control) | 1.04 fold enrichment (6-mer frequency, TF over GST control) | 1.07 fold enrichment (6-mer frequency, TF over GST control) | 1.06 fold enrichment (6-mer frequency, TF over GST control) | 1.04 fold enrichment (6-mer frequency, TF over GST control) | 1.22 fold enrichment (6-mer frequency, TF over GST control) | 1.04 fold enrichment (6-mer frequency, TF over GST control) | 1.06 fold enrichment (6-mer frequency, TF over GST control) | 1.11 fold enrichment (6-mer frequency, TF over GST control) | 1.04 fold enrichment (6-mer frequency, TF over GST control) | 1.54 fold enrichment (6-mer frequency, TF over GST control) | 1.06 fold enrichment (6-mer frequency, TF over GST control) | – | – | – |
| AGCTGC | 1.16 fold enrichment (6-mer frequency, TF over GST control) | 1.16 fold enrichment (6-mer frequency, TF over GST control) | 1.17 fold enrichment (6-mer frequency, TF over GST control) | 1.18 fold enrichment (6-mer frequency, TF over GST control) | 1.11 fold enrichment (6-mer frequency, TF over GST control) | 1.24 fold enrichment (6-mer frequency, TF over GST control) | 1.15 fold enrichment (6-mer frequency, TF over GST control) | 1.06 fold enrichment (6-mer frequency, TF over GST control) | 1.04 fold enrichment (6-mer frequency, TF over GST control) | 1.16 fold enrichment (6-mer frequency, TF over GST control) | 1.11 fold enrichment (6-mer frequency, TF over GST control) | 1.22 fold enrichment (6-mer frequency, TF over GST control) | 1.08 fold enrichment (6-mer frequency, TF over GST control) | 1.13 fold enrichment (6-mer frequency, TF over GST control) | 1.18 fold enrichment (6-mer frequency, TF over GST control) | 1.1 fold enrichment (6-mer frequency, TF over GST control) | 1.18 fold enrichment (6-mer frequency, TF over GST control) | 1.01 fold enrichment (6-mer frequency, TF over GST control) |

Source: paper PMC7862700, “An all-to-all approach to the identification of sequence-specific readers for epigenetic DNA modifications on cytosine”
